KKLEB cytotox: CF airway cell cytotoxicity counter-screen; activity change (cytotoxicity), % at 5 µM; KKLEB CF airway cells viability, ATPlite luminescence, overnight; stronger effect = lower value; cells stimulated with P. aeruginosa culture filtrate; hit rate 0.36% among 360,000;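 active = corrected activity change at or below -50% at 5 µM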
HIF-2a inh: HIF-2a inhibition | 786-0 RCC cells HIF-2a reporter, luciferase luminescence, overnight | inhibition, % at 18.8 µM | hit rate 0.72% among 360,000 | AID 624352;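 active = inhibition of the luminescence signal of 40% or more relative to plate controls, in a single-dose primary screen at 18.75 µM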
Peg3 promoter: Peg3 promoter activity inhibition | HeLa PEG-Prom luciferase reporter, luminescence, overnight | inhibition, % at 20 µM | hit rate 1.7% among 360,000;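 active = inhibition of at least 50% at 20 µM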
EBV LMP1 NFkB: Epstein-Barr LMP1 NF-kappaB reporter inhibition; LMP1-induced NF-kappaB luciferase reporter cells, luminescence; inhibition, % at 12.5 µM; hit rate 0.69% among 350,000; AID 504558; in the data active = inhibition above about 41%;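 note: 0% = neutral control wells and 100% = reference inhibitor control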
Shn3 inh set2: inhibitors of Schnurri-3 3'UTR reporter in osteoblasts; Clone20 osteoblast Shn3 3'UTR firefly luciferase, 24 h; inhibition, % at 12.5 µM; hit rate 0.52% among 360,000;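 active = mean inhibition of at least 75% with every replicate also reaching 75%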;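 note: 0% = median of neutral control wells and 100% = pilot-screen positive control compound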
CF NFkB block: blocks PAF-induced NF-kB reporter in cystic fibrosis cells; hit rate 0.86% among 360,000; KKLEB NF-kB-GFP reporter, GFP fluorescence overnight; AID 588850; inhibition, % at 5 µM;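 active = at least 50% inhibition at 5 µM, scaled per plate between neutral and stimulator controls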;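 note: PAF is a Pseudomonas aeruginosa culture filtrate used as stimulus; plate controls were PAF-stimulated DMSO wells for no effect and unstimulated DMSO wells for full effect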
* = called active by the depositor; ? = inconclusive; nt = no result shown. Hits are enriched below; roughly 2.9% of the tested compounds scored in any of these assays.

SMILES	KKLEB cytotox	HIF-2a inh	Peg3 promoter	EBV LMP1 NFkB	Shn3 inh set2	CF NFkB block
COc1cc(OC)c2c(c1)OC(=O)CC2c1ccc(C)cc1 (centres undefined)	-3.0	1.1	-20.2	-0.6	-12.9	15.7
Cc1cc2cc(CN(Cc3ccco3)S(=O)(=O)c3c(C)ccc4nsnc34)c(=O)[nH]c2cc1C	-7.3	26.1	19.5	43.8*	11.2	12.3
CC(C)(C)CC(=O)NC(=S)NCc1ccccc1	-9.9	2.5	3.9	-4.4	-32.9	10.9
COc1ccc(Cl)cc1N/C(N)=N/c1nc(C)cc(=O)[nH]1	-3.9	2.5	-14.7	1.3	-2.1	5.6
O=C(Nc1ccc(Cl)cc1)Nc1nnc(-c2ccncc2)s1	-89.2*	-9.1	63.8*	20.3	-14.9	84.0*
CN(CC(=O)NCCN1CCN(c2ccccc2)CC1)S(=O)(=O)c1ccc2c(c1)CCC(=O)N2	-4.2	4.0	2.0	-4.6	-6.0	7.0
Cc1ccccc1N1C(=O)CC(Sc2nnc(-c3ccccc3)o2)C1=O (centres undefined)	2.6	-40.1	95.3*	-5.5	75.5	38.7
COc1cccc(/C=N/NC(=O)CNC(=O)COc2ccccc2)c1O	9.5	7.8	43.0	1.9	8.4	-13.7
COc1ccccc1N1CCN(CC(=O)Nc2cc(C)nn2-c2nc(C)cc(C)n2)CC1	-5.5	11.2	51.7*	3.3	-14.1	21.2
Cc1noc(C)c1COc1ccccc1C(=O)NC(C)c1ccc(Cl)cc1 (centres undefined)	-19.0	8.0	15.5	-2.6	12.3	1.4
CC(C)N1C(=O)CCC1C(=O)N1CCN(c2ccc(F)cc2)CC1 (centres undefined)	7.4	9.8	5.9	0.7	-0.8	6.2
CCOc1cc2[nH]c(=S)n(CCc3ccc(OC)c(OC)c3)c(=O)c2cc1OCC	-4.5	12.5	64.0*	-29.6	39.2	1.7
NCC12CC3CC(C1)CC(c1ccc(Cl)cc1)(C3)C2	-29.1	13.1	107.6*	-77.5	26.6	23.0
Cc1ccc(S(=O)(=O)/N=C2\C=C(NS(=O)(=O)c3ccccc3)C(=O)c3ccccc32)cc1	-3.1	-49.1	-41.0	-15.3	6.6	72.7*
O=c1cnn(Cc2ccc(F)cc2)c2ccccc12	-4.7	15.6	3.1	-3.1	5.9	5.7
CC(=O)c1ccc(NC(=O)COC(=O)c2c3c(nc4ccccc24)/C(=C\c2cccs2)CCC3)cc1	-4.2	8.6	56.2*	-3.8	6.9	1.6
Cc1nc(N(CCO)C2CCCCC2)c2nnn(Cc3ccccc3)c2n1	7.2	20.1	20.5	-19.5	16.1	16.0
COc1ccc(CC(=O)NC2CCS(=O)(=O)C2)cc1 (centres undefined)	12.7	7.6	3.5	6.3	-1.9	-7.3
COc1cc(NC(=O)c2cc3c(C)nc4ccccc4c3o2)cc(OC)c1OC	13.0	-11.4	56.1*	-2.6	16.6	-45.2
O=C(NCCCO)/C(=C/c1ccc(-c2cccc([N+](=O)[O-])c2)o1)NC(=O)c1ccccc1	-2.2	5.1	11.2	-1.5	11.5	-5.6
COc1cccc(Nc2nc(C(N)CCc3ccccc3)cs2)n1 (centres undefined)	-29.8	9.8	109.3*	nt	6.5	41.3
CCN1C(=O)CC(C(C)C)N(C2CCCC2)c2nc(Nc3ccc(C(=O)NC4CCN(C)CC4)cc3OC)ncc21 (centres undefined)	-17.8	18.7	66.2*	-20.2	-55.5	-68.8
Cc1cc(C)c(NC(=O)CN(C)CC(=O)Nc2cccc(S(=O)(=O)N(C)c3ccccc3)c2)c(C)c1	-2.9	3.3	57.5*	9.7	26.2	11.3
O=C(NC1CCCCC1)C(c1ccnc2ccccc12)N1CCc2ccccc2C1 (centres undefined)	-36.9	-19.2	-10.4	nt	-22.1	-16.3
CNS(=O)(=O)c1cccc(C(=O)OCC(=O)NC(C)CCc2ccccc2)c1 (centres undefined)	-7.4	-2.8	17.9	42.1*	-15.4	0.7
SMILES	KKLEB cytotox	HIF-2a inh	Peg3 promoter	EBV LMP1 NFkB	Shn3 inh set2	CF NFkB block
CCC1(c2ccccc2)ON(c2c(Br)cccc2Br)C1=O (centres undefined)	6.7	32.6	73.0*	5.3	-26.1	23.5
O=C(COC(=O)CNS(=O)(=O)c1cccc(F)c1)NCCc1ccccc1	-17.2	6.3	13.4	4.5	7.0	30.7
N#CCCCSc1nnc(CSc2nc3ccccc3s2)n1-c1ccccc1	-1.0	8.3	22.7	-6.7	15.9	0.9
COc1ccc(CN2C[C@H](O)COC[C@@H]3O[C@H](CC(=O)NCc4ccncn4)CC[C@H]32)cc1	nt	13.6	nt	nt	nt	nt
CC(Sc1nc2ccccc2c(=O)n1C)C(=O)Nc1ccc2c(c1)OCCO2 (centres undefined)	3.3	1.9	4.7	8.1	85.8*	2.5
CCOc1ccccc1Nc1nnc(SCc2nnc(-c3cc(OC)c(OC)c(OC)c3)o2)s1	-1.5	2.5	65.2*	8.3	24.5	-4.4
CCN1C(=O)/C(=C/N(C(C)=O)c2ccccc2)N(c2ccccc2)C1=S	-6.5	86.4*	23.6	-6.5	-20.7	20.1
O=C(CC1C(=O)NCCN1Cc1ccccc1C(F)(F)F)NC1CCC1 (centres undefined)	2.5	13.0	4.7	3.8	30.8	20.3
Cc1onc(-c2ccccc2Cl)c1C(=O)Nc1ccc(-c2cn3cccnc3n2)cc1	0.0	3.3	94.2*	-0.5	73.2	-9.8
CCCCN(C(C)=O)c1ccc2c(c1)C1CC2CCN1C(=O)OCc1ccccc1 (centres undefined)	-17.1	1.1	10.5	6.4	89.6*	9.2
Oc1ccc(N=Nc2ccc3c(c2)OCCO3)c(O)c1	-2.8	-138.6	-104.1	39.3	27.1	-30.1
CC1=CC(C)(C)N(S(=O)(=O)c2ccc(C)cc2)c2cc(C)ccc21	-28.7	5.6	31.1	16.6	24.9	51.4*
COCCN(C(=O)CSc1nnc(-c2ccc(F)cc2)n1N)c1c(N)n(CC(C)C)c(=O)[nH]c1=O	7.2	19.1	1.5	-14.1	28.1	14.0
Clc1ccc2nc(N3CCNCC3)nc(-c3ccccc3)c2c1	-29.4	15.5	101.2*	-3.2	2.2	26.1
C=CCNC(=O)CC(=O)N/N=C/c1ccc(C(=O)OC)cc1	7.5	12.3	8.0	7.1	-27.8	-5.5
CC(C)c1c(O)c2c(n(-c3ccccc3)c1=O)CCCC2	-10.6	11.0	15.2	-3.7	?	0.5
NC(COCc1ccccc1)c1csc(Nc2cc(Oc3ccccc3)ncn2)n1 (centres undefined)	-3.2	7.5	6.6	nt	5.2	-1.7
COc1cc(NC(=O)c2cc3nc(-c4ccccc4)cc(-c4ccccc4)n3n2)cc(OC)c1OC	-4.8	17.2	57.1*	1.7	79.5	28.8
CC1CCc2sc(C(=O)OCC(=O)NC(C)C)cc2C1 (centres undefined)	6.7	5.5	-6.7	0.0	-3.9	-20.5
FC(F)(F)c1cc(-c2ccco2)nc(-n2cnc3ccccc32)n1	0.1	-22.1	11.3	-47.8	-20.6	7.2
CN(CCC#N)C(=O)COC(=O)c1c2c(nc3ccccc13)/C(=C/c1ccco1)CC2	8.5	-194.0	-139.7	-36.7	-67.1	-25.2
O=C(O)CSCC(=O)Nc1ccc(Cl)cc1C(F)(F)F	6.4	17.1	8.3	3.3	0.2	-15.8
